Screens deposited in PubChem BioAssay by NMMLSC.
Hits are enriched below; roughly 0.4% of the tested compounds scored in any of these assays.
HRas wt GTP bind: modulators of GTP binding to HRas wildtype, primary screen, biochemical, bead-based flow cytometry, multiplex. GTPase HRas (Homo sapiens), P01112. GST-Ras wt beads, Bodipy-FL-GTP binding; actives lie on both sides. 0.14% of 190,000 active. GTP binding activity, % at 10 µM;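 active = GTP binding activity at least 20% away from the 100% baseline, either lowered as inhibitor or raised as activator; inconclusive = flagged as likely green fluorescent, judged across all proteins in the well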;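 note: 0% = unlabeled GTP competition control and 100% = no-compound control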
Target sequence (P01112 whole entry, looked up): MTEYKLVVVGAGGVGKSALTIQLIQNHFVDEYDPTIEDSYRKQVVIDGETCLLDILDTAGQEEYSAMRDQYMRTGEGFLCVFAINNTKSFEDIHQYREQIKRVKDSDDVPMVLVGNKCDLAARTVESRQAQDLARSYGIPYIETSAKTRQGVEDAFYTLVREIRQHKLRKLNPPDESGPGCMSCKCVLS
Rac1 act GTP bind: GTP binding modulators of activated mutant Rac1, primary screen, biochemical, bead-based flow cytometry, multiplex, fluorescent GTP. Ras-related C3 botulinum toxin substrate 1 (Homo sapiens), P63000. GST-Rac1 activated beads; actives lie on both sides; 100% means binding = to untreated wells. percent activity (GTP binding), % at 10 µM. 0.11% of 190,000 active. AID 764, 2007;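 active = GTP binding at least 20 percentage points away from the 100% baseline, in either direction, so actives lie on both sides; inconclusive = Compound likely fluorescent itself, or too few beads counted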
Cdc42 wt GTP: modulators of GTP binding to wildtype Cdc42, primary screen, biochemical, multiplex bead flow cytometry, Bodipy-GTP; Cell division control protein 42 homolog (Homo sapiens), P60953; GST-Cdc42 beads; actives lie on both sides; percent activity (GTP binding), % at 10 µM; 0.2% of 190,000 active; AID 761, 2007;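 active = percent activity GTP binding at least 20 points away from the 100% baseline, either down as inhibitor or up as activator; inconclusive = compound flagged as likely green fluorescent from well-wide comparison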;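 note: median bead fluorescence of bound Bodipy-FL-GTP at 100 nM; 0% = excess unlabeled GTP control and 100% = no compound control; below 100% means less GTP binding so inhibitor and above means activator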
Target sequence (P60953 whole entry, looked up): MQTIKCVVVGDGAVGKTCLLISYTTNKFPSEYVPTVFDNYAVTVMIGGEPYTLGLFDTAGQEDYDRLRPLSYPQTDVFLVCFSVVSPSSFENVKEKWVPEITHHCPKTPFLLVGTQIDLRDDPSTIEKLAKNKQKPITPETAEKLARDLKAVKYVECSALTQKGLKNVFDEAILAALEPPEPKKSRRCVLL
Rac1 wt modul: wildtype Rac1 GTP binding modulators, primary screen, biochemical, GST-Rac1 beads, flow cytometry, multiplex; fluorescent GTP binding; actives lie on both sides; 0 = cold GTP competed, 100 = untreated; 0.27% of 190,000 active; GTP binding activity (% of control), % at 10 µM; Ras-related C3 botulinum toxin substrate 1 (Homo sapiens), P63000;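 active = GTP binding activity at least 20 points away from the 100% control level, either lower or higher; inconclusive = compound flagged as likely green fluorescent, judged across all proteins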
Rab7 wt GTP bind: modulators of GTP binding to Rab7, primary screen, biochemical, wildtype, multiplex bead flow cytometry; Rab7 GTPase wild type (dog), Bodipy-FL-GTP binding; GST-Rab7 beads, fluorescent GTP binding; actives lie on both sides; untreated = 100%, excess cold GTP = 0%; GTP binding activity (percent of control), % at 10 µM; 0.055% of 190,000 active;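 active = fluorescent GTP binding to Rab7 beads changed by at least 20 points from the 100% baseline, either direction, mostly lower; inconclusive = compound itself probably fluorescent, or too few beads counted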;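 note: median green fluorescence of bound Bodipy-FL-GTP per Rab7 bead population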
Rab2 wt GTP: modulators of GTP binding to Rab2A wildtype, primary screen, biochemical, dog, bead-based flow cytometry, multiplex; 0.19% of 190,000 active; GTP binding activity, % at 10 µM; GST-Rab2 wt beads, Bodipy-GTP binding; AID 760, 2007;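 active = GTP binding activity at least 20 points away from 100%, either lowered or raised; inconclusive = signal likely due to the compound's own green fluorescence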;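 note: 0% = beads with excess unlabeled GTP and 100% = no-compound control corrected for plate trend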
Active calls of the source: *; ? = inconclusive; [ ] = dose if it differs, or a comment.

SMILES	HRas wt GTP bind	Rac1 act GTP bind	Cdc42 wt GTP	Rac1 wt modul	Rab7 wt GTP bind	Rab2 wt GTP
Cc1ccc(Nc2n[nH]c(C)c2[N+](=O)[O-])c(C)c1	154*[activator]	?	116	111	?	192*[activator]
CC(C)(C)NC(=O)CN(C(=O)Cn1nnc(-c2ccc(Cl)cc2)n1)C1CCN(Cc2ccccc2)CC1	99	95	96	101	99	97
Cc1cccc(CSc2ncccc2C(=O)O)c1	129*[activator]	134*[activator]	149*[activator]	161*[activator]	120*[activator]	132*[activator]
O=C(CSc1nc(C2CC2)nc2ccccc12)Nc1ccccc1N1CCOCC1	98	96	95	98	98	98
CCOC(=O)/C=C1\SCC(=O)N1CCOc1cccc(Br)c1	62*	84	83	86	73*	79*
COc1ccc(OC)c(/C=N/NC(=O)c2ccc(Cn3cc([N+](=O)[O-])cn3)o2)c1	82	92	91	81	87	78*
N#Cc1ccc2ccn(CC(=O)N3CCCc4ccccc43)c2c1	109	106	109	129*[activator]	110	109
O=S(=O)(Nc1nc2ccccc2[nH]1)c1ccc2ccccc2c1	93	90	94	95	92	93
CC1CCN(c2ncccc2C(=O)O)CC1	128*[activator]	129*[activator]	141*[activator]	156*[activator]	125*[activator]	130*[activator]
COc1cccc(/C=N/Nc2nn3cnnc3c3ccccc23)c1O	59*	70*	58*	70*	77*	60*
CCn1c(NCc2cccs2)nc2ccccc21	100	99	105	106	97	99
CCCCNC(=O)NS(=O)(=O)c1ccc(NS(=O)(=O)c2ccccc2)cc1	100	97	99	102	100	98
S=C(NCc1ccccc1)N1CCn2cccc2C1c1cccnc1 (configuration not stated)	98	95	98	97	97	96
O=C(c1ccccc1SCc1ccccc1)N1CCOCC1	98	98	98	103	107	100
O=C(CN1CCCCC1)N1CCCc2ccccc21	103	101	104	106	100	102
COc1cc2[nH]c(=S)nc(NC3CCCCCC3)c2cc1OC	66*	83	69*	60*	88	69*
COC(=O)c1nnn(-c2nonc2N)c1CSc1nnc(N)s1	97	97	98	98	97	98
CC(C)N(C(=O)COC(=O)c1cccc(C(=O)OCC(=O)N(C(C)C)C(C)C)n1)C(C)C	100	96	95	102	107	97
N#Cc1c(-c2cccc(Br)c2)cc(-c2ccco2)[nH]c1=O	83	76*	79*	75*	86	81
O=C(O)c1ccc(Nc2nc(-c3cc4ccccc4oc3=O)cs2)cc1O	87	88	84	79*	94	87
COCC(C)NCc1ccc(OC)c(Br)c1 (configuration not stated)	101	98	99	100	108	100
CCC(OC(=O)c1cc2sccc2n1C)C(=O)NCc1ccco1 (configuration not stated)	44*	37*	40*	37*	22*	36*
c1ccc(-c2csc3ncnc(NCCCN4CCOCC4)c23)cc1	97	97	94	98	105	97
CCCc1nnc2c(N(C)S(=O)(=O)c3ccc(C)cc3)nc3ccccc3n12	101	101	101	104	101	97
COC(=O)CSc1nc2cc(Cl)ccc2c(=O)n1C1CCCC1	80	92	79*	89	90	80
SMILES	HRas wt GTP bind	Rac1 act GTP bind	Cdc42 wt GTP	Rac1 wt modul	Rab7 wt GTP bind	Rab2 wt GTP
CC(=O)c1ccc(N2CCN(C(=O)c3ccc4c(=O)n(-c5ccccc5)c(=O)[nH]c4c3)CC2)cc1	108	106	105	121*[activator]	104	107
Clc1ccc(-c2nc(/C=N/N3CCOCC3)c3ccccn23)cc1	99	96	97	97	92	97
O=c1[nH]c(N/N=C\c2ccc3c(c2)OCO3)nc2ccccc12	80*	86	78*	67*	85	77*
O=C(O)CCn1cc(/C=N/O)c(-c2cccc([N+](=O)[O-])c2)n1	100	94	93	98	105	99
CCCCC(=O)Nc1sc2c(c1C#N)CC(C)(C)OC2	101	100	103	107	104	98
N#CC(C#N)=C(Nc1ccc(F)cc1)SCc1cccc(Br)c1	101	104	127*[activator]	134*[activator]	101	109
O=C(O)c1ccc(N2C(=O)/C(=C/c3ccc(-c4ccc([N+](=O)[O-])cc4)o3)C=C2c2ccccc2)cc1	86	79*	75*	79*	92	80
COc1cccc(Nc2ccccc2C(=O)O)c1	120*[activator]	126*[activator]	130*[activator]	138*[activator]	127*[activator]	125*[activator]
O=c1c2ccccc2nc2ccc(NCc3cccs3)nn12	79*	88	76*	74*	91	74*
COc1ccc2nc(-n3c(O)c(C4=c5ccccc5=NC4=O)[nH]c3=S)sc2c1	91	91	93	92	94	89
O=C(O)Cc1coc2cc3c(cc12)CCC3	88	87	91	88	79*	89
CCn1c2ccccc2c2nnc(SCC(=O)NCCOC)nc21	101	99	97	105	100	35*
O=C(O)c1ccccc1CSc1ncccc1C(=O)O	94	93	94	97	94	93
COc1cc(/C=N/Nc2nc(C)nc3c2cnn3-c2ccccc2)ccc1O	83	85	77*	70*	95	79*
Cc1nn(C)c(C)c1S(=O)(=O)N(CC(=O)N1CCc2ccccc2C1)c1ccc(C(C)C)cc1	97	97	95	96	99	95
Cc1cccc(Cc2c(C)nc3nc(SCC(=O)O)nn3c2C)c1	78*	68*	66*	72*	89	74*
